Compounds without any hit were thinned out: in the full panel of roughly 83,000, 20% have a hit.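 A percent growth of 40 corresponds to 60% growth inhibition; 0 means no net growth; -100 means all cells died. Active threshold: below 10.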 A number with no mark means an inactive call. Active and inactive are the calls of the source.

The assay has as its system IGROV1 ovarian. As to the kind of experiment: NCI-60 one-dose screen, 48 h (100 = growth as untreated, 0 = no growth, -100 = all killed). The following applies: 10 µM unless noted. The procedure: Growth inhibition of the IGROV1 human tumor cell line is measured as a screen for anti-cancer activity. Cells are grown in 96 well plates and exposed to the test compound for 48 hours. Compounds are tested at a single concentration, which is 10^-5 M for most compounds. The reported endpoint is percent growth (GI% or GIPRCNT), where numbers from 0 - 100% represent growth inhibition, and numbers from -100% - 0 represent cell death. For example, a value of 40 represents 60% growth inhibition. A value of 0 means no net growth occurred over the course of the experiment. A value of -40 indicates 40% of cells at the beginning of the experiment died by the end of the experiment. A value of -100 means all cells are dead at the end of the experiment.
NCI-60 Human Tumor Cell Lines Screen was performed using the standard one-dose NCI protocol, which is described in more detail at https://dtp.cancer.gov/discovery_development/nci-60/default.htm.
Compounds with GIPRCNT values below 10 were considered active. Activity score was based on GIPRCNT using the following formula: […]
Score is 0 for GIPRCNT values of 100 or above, 50 for GIPRCNT values of 0, and 100 for GIPRCNT values of -100.
`CC1=CC2(C)/C=C(C)/C=C\CC(O)/C=C3/C=CC(=C4C(=O)OC2(CC1C)C4=O)OC3` (stereo not given): the growth was -49.1% (active).

For the compound `O=C(OC(OC(=O)c1cc(Cl)cc(Cl)c1)c1cccc2ccccc12)c1ccccc1` (stereo not given), the growth is 96.5%.

Consider `CCCCCN1C=C/C(=C\C(=O)N(C)c2ccc(Br)cc2)c2ccccc21`, for which the growth was 96.3%.

For the compound `C=C(C)[C@@H]1CC[C@]2(C(=O)N3CCN(C)CC3)CC[C@]3(C)[C@H](CC[C@@H]4[C@@]5(C)CCC(=O)C(C)(C)[C@@H]5CC[C@]43C)[C@@H]12`, the growth is 89.2%.

For the compound `COC(=O)C(c1ccccc1)C(CC(=O)c1ccccc1)c1ccccc1` (stereo not given), the growth is 83.3%.

Consider `FC(F)(F)c1cccc(Oc2ccc(Nc3ncnc4ccc(OCCCN5CCOCC5)cc34)cc2Cl)c1`, for which the growth is 12.2%.

For `Cc1ccc(O)c(C(=O)O)c1`, the growth is 95.3%.

Turning to `COc1ccc2c(/C=C3/C(=O)NC(=S)NC3C)cc(=O)oc2c1` (stereo not given), the growth is 96.2%.

Regarding `O=c1[nH]nc(-c2ccc(Cl)cc2)cc1Cc1cccc([N+](=O)[O-])c1`, the growth was 82.4%.

As for `CN1C(=O)N(C)[C@H]2NC(NN)=N[C@H]21`, the growth is 98.9%.

With `CCCCCCC/C=C/[C@H]1O[C@]2(O)C(=O)C=C3C[C@@H](O[C@@H]4O[C@H](CO)[C@@H](O)C(O)[C@@H]4O)C[C@@H]3[C@H]2C=C1C` (stereo not given in full), the growth is -7.08% (active).

Take `Cc1[nH]c(C(=O)Nc2ccccc2OCc2cccc(C(=O)NCCN)c2)c(Cl)c1Cl`: the growth was 71.1%.

Turning to `Cc1c2c(cc[n+]1Cc1ccccc1)c1ccc(OCc3ccccc3)cc1n2Cc1ccccc1`, the growth was -65.1% (active).

Turning to `COc1cc(/C=C/C(=O)c2ccc(Nc3ncnc4ccccc34)cc2)cc(OC)c1`, the growth is 60.2%.

For `CS(=O)(=O)OCCN(CCOS(C)(=O)=O)c1ccc(/C=N/Nc2ccc([N+](=O)[O-])cc2[N+](=O)[O-])cc1`, the growth was 72%.

For the compound `O=C(Nc1nc(-c2ccccc2Cl)cs1)c1cc(-c2ccccc2)nc2ccc(Cl)cc12`, the growth is 59.7%.

As to `C[C@]12C[C@H]1CC[C@]1(C)[C@@H]2CC[C@@]23C[C@H](CC[C@H]21)[C@@](O)(CO)C3`, the growth was 104%.

`CC(=O)N1N=C(c2cccc(Nc3ccncc3)c2)CC1c1ccccc1` (stereo not given): the growth is 96%.

`Cc1c([N+](=O)[O-])cc(C(C)(C)C)cc1[N+](=O)[O-]`: the growth is 112%.

In the case of `O=S(=O)(c1ccc(N/N=C\c2ccccc2)cc1)c1ccc(N/N=C/c2ccccc2)cc1`, the growth was 72.1%.

On to `CS(=O)(=O)c1ccc(-c2cc3c(oc2=O)-c2ccccc2OC3O)cc1` (stereo not given), for which the growth was 102%.

For the compound `COc1ccc(C(O)c2cc3c(N)c(C(=O)Nc4cccc(OC)c4)sc3nc2C)cc1` (stereo not given), the growth is 15.4%.

Consider `O=C1c2cccnc2C(=O)c2nc3cc(N4CCN(C5CC5)CC4)ccc3nc21`, for which the growth is -13.8% (active).

As for `CCN(CC)S(=O)(=O)c1cccc([N+](=O)[O-])c1`, the growth was 107%.

Turning to `c1ccc(N2N=C(c3cccc(Nc4ccncc4)c3)CC2c2ccc3c(c2)OCO3)cc1` (stereo not given), the growth was 16%.

On to `CCCCCCCCOc1ccc(/C=N/Nc2cc(C)nc3ccc(Cl)cc23)cc1`, for which the growth was -84.6% (active).

`O=C1Nc2ccccc2/C1=C\c1cccc(/C=C2/C(=O)Nc3ccccc32)n1`: the growth was -66.8% (active).

Take `CCc1nc(C)cn1C(=O)OCc1nc2nc(Cl)nc(N3CCOCC3)c2[nH]1`: the growth is -48.1% (active).

For `Cc1cc(NC(=O)c2cnc(N3CCN(CCOCCOCCOCCOCCC(=O)N[C@H](C(=O)N4C[C@H](O)C[C@H]4C(=O)N[C@@H](C)c4ccc(-c5scnc5C)cc4)C(C)(C)C)CC3)cn2)c2ncccc2c1`, the growth was -37.8% (active).

As for `Cn1c(COC(=O)NCCN2CCOCC2)nc2c(N3CCOCC3)nc(-c3ccccc3)nc21`, the growth was -93.3% (active).

As to `COc1ccc(C(O)c2cc3c(N)c(C(=O)Nc4ccc(Cl)cc4)sc3nc2C)cc1` (stereo not given), the growth is 33%.

For the compound `CN1CCN(c2ccc3nc(-c4cc(C(C)(C)C)c(O)c(C(C)(C)C)c4)[nH]c3c2)CC1`, the growth was 88%.

In the case of `Cc1cn(-c2cc(C(=O)Nc3cccc(C#Cc4cccc5[nH]nc(N)c45)c3)cc(C(F)(F)F)c2)cn1`, the growth was 25.5%.

For the compound `COc1ccc(C(=O)c2cc3c(N)c(C(=O)Nc4cccc(Br)c4C)sc3nc2C)cc1`, the growth was 24.3%.

As for `COc1ccc(C(=O)c2cc(C)c(OC)c(C)c2)c(OC)c1N(C(=O)C(Cl)Cl)C(=O)C(Cl)Cl`, the growth is 31.3%.

For the compound `COc1ccc(Cc2nc3cc(OC)c(OC)cc3c(=O)[nH]2)cc1`, the growth was 65.7%.

Take `COc1ccc(NC(=O)c2sc3nc(C)c(C(O)c4ccc(OC)cc4)cc3c2N)cc1` (stereo not given): the growth was 29.1%.

Turning to `Cc1cccc(Oc2ccc(Nc3ncnc4ccc(NC(=O)CNCCO)cc34)cc2Cl)c1`, the growth was 9.02% (active).

On to `CCOC(=O)Oc1c(OC)cc(C(=O)O[C@@H]2C[C@@H]3CN4CCc5c([nH]c6cc(OC)ccc56)[C@H]4C[C@@H]3[C@H](C(=O)OC)[C@H]2OC)cc1OC`, for which the growth was 82.3%.

With `O=C(Nc1ccc(Cl)cc1)Nc1ccc(Cl)c(Cl)c1`, the growth is 21.5%.

Source of the values: PubChem BioAssay (NCI).
